TIM10 inh = growth inhibitors of isogenic TIM10 control yeast, primary screen, counter-screen for tim10-1 yeast inhibitor project, luminescence, uHTS; AID 463195, 2010; S. cerevisiae TIM10 strain growth, BacTiter-Glo luminescence, 24 h; inhibition, % at 10 µM; 330,000 compounds, 1.4% hits;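 active = inhibition of 40% or more at the single tested concentration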;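 note: wild-type TIM10 isogenic control strain grown at permissive 25 °C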
tim10-1 inh = growth inhibitors of tim10-1 mutant yeast, primary screen, luminescence, uHTS | AID 463190, 2010 | inhibition, % at 20 µM | 330,000 compounds, 2.2% hits | S. cerevisiae tim10-1 ts strain growth, BacTiter-Glo, 24 h;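 active = inhibition of at least 40%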;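 note: mutant grown at 25 °C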
PfHsp90 set2 = growth inhibition of PfHsp90-expressing yeast, primary screen, antimalarial PfHsp90 inhibitor project, S. cerevisiae, BacTiter-Glo luminescence, single point, set 2; BacTiter-Glo ATP, 48 h; yeast lacking PDR1 and PDR3 efflux regulators; inhibition, % at 9.4 µM; 310,000 compounds, 0.32% hits;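 active = every replicate shows inhibition above about 80%, whatever the replicate mean, limit read from the data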
tim23-1 inh = growth inhibitors of tim23-1 mutant yeast, primary screen, luminescence, uHTS | S. cerevisiae tim23-1 growth, BacTiter-Glo luminescence, 24 h | inhibition, % at 20 µM | 330,000 compounds, 1.3% hits;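 active = growth inhibition of the mutant yeast at or above 50%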;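 note: temperature-sensitive mutant grown at 25 °C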
NALP3 yeast inh = NALP3 inflammasome inhibitors in reconstituted yeast, primary screen, luminescence, uHTS; AID 2825, 2010; Yeast reconstituted NLRP3/ASC/caspase-1, beta-gal luminescence, 24 h; 330,000 compounds, 0.39% hits; inhibition, % at 10 µM;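 active = inhibition of 50% or more; inactive = inhibition below 50%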
tim23-1 confirm = tim23-1 mutant yeast growth inhibitors, confirmation, luminescence, single concentration; shares compounds with tim23-1 inh; S. cerevisiae tim23-1 growth, BacTiter-Glo luminescence, 24 h; inhibition, % at 20 µM; 4,400 compounds, 83% hits; AID 463218, 2010;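 active = inhibition above about 39% in either of two replicate wells at 20 µM, limit read from the data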;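 note: temperature-sensitive tim23-1 mutant grown at 25 °C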
Large screens that a line does not name were inactive (follow-up assays come after a bar, where shown). The list is not random: actives were taken first. Their share in the collection is about 3.7%.

Cc1ccccc1Oc1nnc(-c2cccs2)c2ccccc12	none (no result: TIM10 inh, tim10-1 inh, tim23-1 inh, NALP3 yeast inh)
COc1ccc(Nc2cc(NCCCO)c([N+](=O)[O-])c3nonc23)cc1	none
CCN1CCC2(CC1)N=C(c1ccc(F)cc1)C(=S)N2C(=O)c1ccc(C(C)(C)C)cc1	tim23-1 inh 53 | tim23-1 confirm inactive
CN(c1ccc(C(=O)Nc2ccc(CC#N)cc2)cc1)S(C)(=O)=O	tim23-1 inh 94 | tim23-1 confirm inactive
O=C(N/N=C/c1ccccc1[N+](=O)[O-])c1ccncc1	none
CC1CC1C(=O)Nc1nc2ccc(Cl)cc2s1 (stereo not drawn)	tim23-1 inh 56 | tim23-1 confirm 53
C[C@@H]1C(c2ccccc2)=NN(c2ccc(Br)cc2)[C@H]1C(=O)N1CCOC1=O	tim23-1 inh 59 (no result: NALP3 yeast inh) | tim23-1 confirm 45
COC(=O)c1ccc2nc(NC(=O)C3CC3)sc2c1	tim23-1 inh 51 | tim23-1 confirm 50
CCC(C)(C)c1ccc(OCCCC[n+]2cccc(C)c2C)c(C(C)(C)CC)c1	PfHsp90 set2 110, tim23-1 inh 59 | tim23-1 confirm 36
CC1CCCCN1C(=O)c1cc(-c2ccc3c(c2)OCO3)on1 (stereo not drawn)	tim23-1 inh 92 | tim23-1 confirm inactive
CSCCC(NC(=O)c1ccccc1)C(=O)NCCCn1nc(C)cc1C (stereo not drawn)	none
CCCCCCOC(=O)/C=C/c1c(C)[nH]c(=O)[nH]c1=O	none
CC12CCC(c3c(C(=O)Nc4nccs4)nn(-c4ccccc4)c31)C2(C)C (stereo not drawn)	tim23-1 inh 59.2 | tim23-1 confirm 56.6
Nc1cccc(-c2nc3ccc(C(=O)c4ccccc4)cc3[nH]2)c1	tim23-1 inh 55 | tim23-1 confirm 56
Cc1ccc(C2CC(C(F)(F)F)n3ncc(C(N)=O)c3N2)cc1 (stereo not drawn)	none
Cc1cc(OCC(=O)c2ccc(C(F)(F)F)cc2)n2cnnc2n1	tim23-1 inh 96 | tim23-1 confirm inactive
CS(=O)(=O)n1nc(-c2ccc(Cl)cc2)nc1N	none
O=C(CSc1nc2ccccc2[nH]1)N=Nc1c(O)[nH]c2ccccc12	none
CSc1ccc(S(=O)(=O)NC2CCCCCC2)cc1	tim23-1 inh 53.4 | tim23-1 confirm 48.4
Cc1ccc(/C=N/NC(=O)Cc2c(F)cccc2Cl)s1	none
CC(C)(C)OC(=O)N1CCCC1C(=O)NCCc1ccccc1 (stereo not drawn)	none
N#C/C(=C\c1ccc(OCC(N)=O)cc1)C(=O)NC1CC1	none
O=C(O)c1ccc(N=Cc2c(O)ccc3oc4c(c23)CCCC4)cc1	tim23-1 inh 66 | tim23-1 confirm 71
COc1ccc(-c2nn(CCC#N)cc2C=C(C#N)C#N)cc1	none
Cc1cc(C)c2c(SC(C)C)nc(N)nc2n1	none
O=C1NC(=O)c2cc([N+](=O)[O-])cc3cccc1c23	tim23-1 inh 62 | tim23-1 confirm 49
O=C(CN1C(=O)NC2(CCCC2)C1=O)OCCOc1ccccc1	none
O=C(NC(=S)NCc1ccc(Cl)cc1)c1ccco1	tim23-1 inh 50.6 | tim23-1 confirm 45.1
O=C(CNc1ccccc1)N/N=C/c1ccc([N+](=O)[O-])o1	none (no result: PfHsp90 set2)
O=C(c1ccccc1Br)N1CCc2c([nH]c3ccccc23)C1	tim23-1 inh 61 | tim23-1 confirm inactive
Cn1c(CNC(=O)c2cccs2)nnc1SCC(=O)Nc1ccccc1	none
CC(CCc1ccccc1)NS(=O)(=O)c1ccccc1F (stereo not drawn)	none
COc1cc(C(=O)ON=C2C=C(C)C(=O)C(C)=C2)cc(OC)c1OC	none
O=[N+]([O-])c1ccc(CNc2ccc(F)cc2)s1	tim23-1 inh 51 | tim23-1 confirm 46
C=Cc1cccc(NC(=O)c2ccc(NC(=O)c3ccco3)cc2)c1	tim23-1 inh 51 | tim23-1 confirm 38
Cc1csc2nc(O)c(C(=O)NCc3ccc4c(c3)OCO4)c(=O)n12	tim23-1 inh 75 | tim23-1 confirm 73
COc1cc(C(=O)N/N=C(\c2ccccc2)c2ccccn2)cc(OC)c1OC	none
CC1(C)O[C@@H]2[C@H](O1)[C@@H](CO)O[C@H]2n1cnc2c(N)ncnc21	none
CCOC(=O)CN1C(=O)CC(c2ccc([N+](=O)[O-])cc2)C1=O (stereo not drawn)	tim23-1 inh 66 | tim23-1 confirm 66
CCN(CC)c1ccc(/C=N/N(c2ccccc2)c2ccccc2)c(O)c1	none
O=Cc1cnc2ccccc2c1-c1ccccc1	tim23-1 inh 63 | tim23-1 confirm 58
O=[N+]([O-])c1ccc(CNc2cccc(Cl)c2)s1	tim23-1 inh 57 | tim23-1 confirm 56
COc1ccc(/C=C(\C#N)C(=O)NC(C)c2ccccc2)cc1O (stereo not drawn)	tim23-1 inh 56 | tim23-1 confirm 44
CCOC(=O)C(=Cc1ccc(OCc2ccc([N+](=O)[O-])cc2)c(OC)c1)C(=O)OCC	none
O=C(CNC(=O)c1ccccc1F)NCCc1ccccc1F	none
CCOC(=O)Nc1cccc(NC(=O)c2ccccc2F)c1	tim23-1 inh 55 | tim23-1 confirm 63
CC(=O)c1cccc(NC(=O)C(Sc2ncnc3ccccc23)c2ccccc2)c1 (stereo not drawn)	none
CC1(C)CC2CC(C)(CN2S(=O)(=O)c2ccc(F)cc2F)C1 (stereo not drawn)	tim23-1 inh 52 (no result: PfHsp90 set2) | tim23-1 confirm 49
COC(=O)C(C)Oc1ccc(-c2nccc(-c3cccs3)n2)cc1 (stereo not drawn)	none (no result: PfHsp90 set2)
COc1ccc2c(c1)C(c1ccc([N+](=O)[O-])cc1)=NNC(c1ccco1)=N2	tim23-1 inh 53 | tim23-1 confirm 37
O=C(c1cccnc1)N1CCN(c2c(Cl)cccc2[N+](=O)[O-])CC1	none
COCCn1c(C)cc(C(=O)COC(=O)c2ccc([N+](=O)[O-])o2)c1C	tim23-1 inh 52 | tim23-1 confirm 59
O=C(c1cc2ccccc2oc1=O)N(Cc1ccco1)C1CCS(=O)(=O)C1 (stereo not drawn)	tim23-1 inh 94 | tim23-1 confirm inactive
COc1ccc(CCNc2oc(-c3ccccc3OC)nc2C#N)cc1	tim23-1 inh 58 | tim23-1 confirm 62
O=C(/C=C/c1cccs1)N1CCOCC1	none
Cc1ccc(/C=N/NC(=O)c2csc3c2CCCC3)cc1	tim23-1 inh 63 (no result: PfHsp90 set2) | tim23-1 confirm 59
Cc1cc(C)c(CN2CCN(C(=O)Cn3cnc4c(NCc5ccccc5)ncnc43)CC2)c(C)c1	tim23-1 inh 92 (no result: NALP3 yeast inh) | tim23-1 confirm inactive

Screens (PubChem BioAssay)
